Tests used:
H1975 [1] = test: area under confluence curve of compound monotherapy; compare to DMSO control AUC of the same experiment (AUC (confluence x time, arbitrary)); conditions: 1000 nM; DMSO control AUC in same experiment: 14522
Summary of the method: (§1)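 EGFR-mutant adenocarcinoma lines (RPMI 1640, 10% FBS, 37 °C, 5% CO2) were seeded at 20,000–30,000 cells/well in 48-well plates and next day given test compound alone at one dose (highest with <50% parental inhibition, or 1 uM), refreshed after PBS washes every 3–4 days, then drug-free from DTP stage (10–21 days). IncuCyte confluence was tracked until EGFR-inhibitor-only wells regrew. Area under the confluence curve came from Prism (median of triplicates where run), beside same-experiment vehicle AUC.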

HCC2279 [2] = test: as above; conditions: 1000 nM; DMSO control AUC in same experiment: 29252
Summary of the method: as §1

HCC2935 [3] = test: as above; conditions: 1000 nM; DMSO control AUC in same experiment: 11459
Summary of the method: as §1

HCC4006 [4] = test: as above; conditions: 1000 nM; DMSO control AUC in same experiment: 16794
Summary of the method: as §1

HCC827 [5] = test: as above; conditions: 1000 nM; DMSO control AUC in same experiment: 43928
Summary of the method: as §1

II-18 [6] = test: as above; conditions: 1000 nM; DMSO control AUC in same experiment: 23373
Summary of the method: as §1

PC9 = test: area under confluence curve of osimertinib + compound combination regimen (DTP regrowth); compare to osimertinib-only DTP control AUC of the same experiment (AUC (confluence x time, arbitrary))
Summary of the method: (§2)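 The area under the IncuCyte confluence–time curve, calculated in Prism and taken as the median of triplicates where available, is the value reported. It was measured in EGFR-mutant NSCLC lines that received the EGFR inhibitor either alone, followed by a test compound, or together with a fixed-dose test compound until the persister stage (10–21 days) and then drug-free medium. Medium was refreshed every 3–4 days until the inhibitor-only wells were confluent again.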

H1975 [7] = test: as above; conditions: test compound dose 10 nM, DMSO control AUC in same experiment: 20657
Summary of the method: as §2

HCC2279 [8] = test: as above; conditions: test compound dose 10 nM, DMSO control AUC in same experiment: 29252
Summary of the method: as §2

HCC2935 [9] = test: as above; conditions: test compound dose 10 nM, DMSO control AUC in same experiment: 13875
Summary of the method: as §2

HCC4006 [10] = test: as above; conditions: test compound dose 10 nM, DMSO control AUC in same experiment: 16638
Summary of the method: as §2

HCC827 [11] = test: as above; conditions: test compound dose 10 nM, DMSO control AUC in same experiment: 27404
Summary of the method: as §2

II-18 [12] = test: as above; conditions: test compound dose 10 nM, DMSO control AUC in same experiment: 7080
Summary of the method: as §2

COc1cc(CCc2cc(NC(=O)c3ccc(N4CC(C)NC(C)C4)cc3)n[nH]2)cc(OC)c1 (centres undefined)
area under confluence curve (H1975 [1]): 17400
area under confluence curve (HCC2279 [2]): 28700
area under confluence curve (HCC2935 [3]): 11000
area under confluence curve (HCC4006 [4]): 15300
area under confluence curve (HCC827 [5]): 46400
area under confluence curve (II-18 [6]): 19700

Cc1nc(Nc2n[nH]c3c2CN(C(=O)N[C@H](CN(C)C)c2ccccc2)C3(C)C)c2sccc2n1 + C=CC(=O)Nc1cc(Nc2nccc(-c3cn(C)c4ccccc34)n2)c(OC)cc1N(C)CCN(C)C [osimertinib]
area under confluence curve (PC9; test compound dose 100 nM, dosing schedule: sequential, osimertinib-only DTP control AUC in same experiment: 14258, DMSO control AUC in same experiment: 20347): 3500
area under confluence curve (PC9; test compound dose 100 nM, dosing schedule: upfront, osimertinib-only DTP control AUC in same experiment: 21499, DMSO control AUC in same experiment: 20347): 12300

Cn1cc(CNCC2CCN(c3ncc(C(=O)NO)cn3)CC2)c2ccccc21 [Quisinostat] + C=CC(=O)Nc1cc(Nc2nccc(-c3cn(C)c4ccccc34)n2)c(OC)cc1N(C)CCN(C)C [osimertinib]
area under confluence curve (H1975 [7]; dosing schedule: sequential, osimertinib-only DTP control AUC in same experiment: 15943): 1750
area under confluence curve (H1975 [7]; dosing schedule: upfront, osimertinib-only DTP control AUC in same experiment: 27804): 5730
area under confluence curve (HCC2279 [8]; dosing schedule: sequential, osimertinib-only DTP control AUC in same experiment: 20224): 6370
area under confluence curve (HCC2279 [8]; dosing schedule: upfront, osimertinib-only DTP control AUC in same experiment: 43517): 12400
area under confluence curve (HCC2935 [9]; dosing schedule: sequential, osimertinib-only DTP control AUC in same experiment: 6271): 6600
area under confluence curve (HCC2935 [9]; dosing schedule: upfront, osimertinib-only DTP control AUC in same experiment: 10360): 6240
area under confluence curve (HCC4006 [10]; dosing schedule: sequential, osimertinib-only DTP control AUC in same experiment: 21234): 5480
area under confluence curve (HCC4006 [10]; dosing schedule: upfront, osimertinib-only DTP control AUC in same experiment: 19238): 4030
area under confluence curve (HCC827 [11]; dosing schedule: sequential, osimertinib-only DTP control AUC in same experiment: 8266): 2780
area under confluence curve (HCC827 [11]; dosing schedule: upfront, osimertinib-only DTP control AUC in same experiment: 13929): 4260
area under confluence curve (II-18 [12]; dosing schedule: sequential, osimertinib-only DTP control AUC in same experiment: 21122): 426
area under confluence curve (II-18 [12]; dosing schedule: upfront, osimertinib-only DTP control AUC in same experiment: 22894): 19200

CCOC(=O)c1ccnc(CNCC(=O)N(CC)CCN(C)C)c1 + C=CC(=O)Nc1cc(Nc2nccc(-c3cn(C)c4ccccc34)n2)c(OC)cc1N(C)CCN(C)C [osimertinib]
area under confluence curve (PC9; test compound dose 1000 nM, dosing schedule: sequential, osimertinib-only DTP control AUC in same experiment: 3562, DMSO control AUC in same experiment: 31840): 3420
area under confluence curve (PC9; test compound dose 1000 nM, dosing schedule: upfront, osimertinib-only DTP control AUC in same experiment: 19015, DMSO control AUC in same experiment: 31840): 16700

O=C(N[C@@H](C1CC1)C(F)(F)F)c1cc(-c2cnn3cc(-c4ccc(F)cc4)cnc23)cs1 + C=CC(=O)Nc1cc(Nc2nccc(-c3cn(C)c4ccccc34)n2)c(OC)cc1N(C)CCN(C)C [osimertinib]
area under confluence curve (PC9; test compound dose 1000 nM, dosing schedule: sequential, osimertinib-only DTP control AUC in same experiment: 10206, DMSO control AUC in same experiment: 18733): 9160
area under confluence curve (PC9; test compound dose 1000 nM, dosing schedule: upfront, osimertinib-only DTP control AUC in same experiment: 17072, DMSO control AUC in same experiment: 18733): 16800
